# Assay results: PubChem BioAssay (NCI)
# Compounds without any hit were thinned out: in the full panel of roughly 83,000, 20% have a hit.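 Step 1: grow cells in 96-well plates. Step 2: add test compound at a single concentration. Step 3: incubate 48 h. Step 4: record percent growth.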 Values without a mark were called inactive. Activity calls are given as the source filed them. The calls were made as follows: active = growth percent below 10; inactive = the rest.
# Test system: IGROV1 ovarian
# Assay: NCI-60 one-dose screen, 48 h (100 = growth as untreated, 0 = no growth, -100 = all killed)
# Conditions: 10 µM unless noted
row,Compound,growth
1,O=[N+]([O-])c1cc(Br)c2cccc3c2c1CC3,111%
2,NS(=O)(=O)c1ccc(Cn2c(SCC(=O)N/N=C/c3ccccc3O)nc3ccccc3c2=O)cc1,62.3%
3,CCNC(=O)Oc1ccc(/C(=C(\C)c2ccccc2)c2ccc(OCCN(CC)CC)cc2)cc1,84.3%
4,COc1ccc(C(=O)/C=C/c2cc3ccccc3n3nnnc23)cc1,109%
5,O=C(N/N=C/c1ccc(Oc2ccccc2)cc1)c1cnn2c1NC(c1ccccc1)C2 (centres undefined),59.3%
6,NC1=NN=C(N)C1=Cc1cc2ccccc2n2nnnc12,103%
7,CCSCC1CC(O)(c2ccccc2)CC(c2ccc(F)cc2)O1 (centres undefined),48.5%
8,Cc1cccc(NC(=O)Nc2ccc(-n3cnc4cc(-c5ccc(O)cc5)ccc43)cc2)c1,33.2%
9,COc1ccc(/C=C(\C#N)n2nc3cccc(F)c3n2)cc1,96.8%
10,Nc1n[nH]c2cccc(C#Cc3cccc(C(=O)Nc4cccc(C(F)(F)F)c4)c3)c12,30.3%
11,C=C1C(=O)O[C@H]2[C@H]1CC/C(C(=O)NCCCCCNC(=O)/C1=C/CC[C@@]3(C)O[C@H]3[C@H]3OC(=O)C(=C)[C@@H]3CC1)=C\CC[C@@]1(C)O[C@@H]21,101%
12,N#Cc1c(NCc2ccccc2I)sc2c1CCCCC2,71.9%
13,C=C1C(=O)O[C@H]2[C@H]1CC/C(COC(=O)NCC(C)c1ccc(CC(C)C)cc1)=C\CC[C@@]1(C)O[C@@H]21 (some centres undefined),-69.5% (active)
14,Cc1cc(C(=O)/C=C/c2ccc[nH]2)ccc1-n1ccc(C(F)(F)F)n1,92.3%
